From PubChem BioAssay
Hits are enriched below; roughly 7.4% of the tested compounds scored in any of these assays.
NPC1 prom act: activators of NPC1 promoter; Huh7 NPC1 promoter luciferase reporter, 24 h; 320,000 compounds, 2.4% hits; Potency, µM (titrated, usually from 9.22 µM), hits mostly activators; AID 485313; also: nearly all actives have a fitted effect of over 60% in size
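In 1536-well qHTS, Huh7 cells harboring an NPC1 promoter–luciferase construct received compound for 24 h; activation was quantified by luminescence following luciferase reagent addition.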
FLuc counter: firefly luciferase modulation, counter-screen for miR-21 project. P08659. purified FLuc, Km substrates, luminescence inhibition. Potency, µM (highest dose often 57.5 µM), hits mostly inhibitors. 360,000 compounds, 6.9% hits. AID 588342; also: nearly all actives have a fitted effect of over 55% in size
Target sequence (P08659 whole entry, looked up): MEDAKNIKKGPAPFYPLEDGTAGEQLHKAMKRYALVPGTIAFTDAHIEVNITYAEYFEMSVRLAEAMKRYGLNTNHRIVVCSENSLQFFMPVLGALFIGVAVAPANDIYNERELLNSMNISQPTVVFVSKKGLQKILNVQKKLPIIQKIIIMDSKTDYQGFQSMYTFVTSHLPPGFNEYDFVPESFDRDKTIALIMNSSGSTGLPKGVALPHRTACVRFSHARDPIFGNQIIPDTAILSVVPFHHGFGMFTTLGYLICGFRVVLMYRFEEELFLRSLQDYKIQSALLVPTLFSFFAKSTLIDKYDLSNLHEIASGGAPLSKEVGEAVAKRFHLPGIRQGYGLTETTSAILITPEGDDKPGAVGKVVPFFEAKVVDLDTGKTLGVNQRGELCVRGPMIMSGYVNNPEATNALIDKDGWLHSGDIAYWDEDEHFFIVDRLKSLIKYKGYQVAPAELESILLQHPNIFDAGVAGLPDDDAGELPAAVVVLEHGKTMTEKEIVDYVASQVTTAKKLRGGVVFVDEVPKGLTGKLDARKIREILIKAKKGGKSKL
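Biochemical qHTS of compounds, final roughly 60 µM downward over six points, against 10 nM purified firefly luciferase using Km concentrations of substrates (10 uM D-luciferin, 10 uM ATP) in Tris acetate pH 7.5 buffer; luminescence output.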
ELG1 genotoxic: genotoxicity induction in ELG1-luciferase HEK293T cells; HEK293T ELG1-luciferase reporter, luminescence, 16 h; 330,000 compounds, 1.3% hits; Potency, µM (top dose mostly 46 µM), hits mostly activators; also: nearly all actives have a fitted effect of over 60% in size
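Step 1: seed 2,000 HEK293T ELG1-luciferase cells per well. Step 2: add compound or DMSO, incubate 16 hr at 37 °C. Step 3: ONE-Glo, 30 min at room temperature, read luminescence.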
Rab9 promoter act: activators of Rab9 promoter | 320,000 compounds, 2.8% hits | AID 485297 | Potency, µM (top dose mostly 9.22 µM), actives largely listed as activators | Huh7 Rab9 promoter-luciferase reporter, luminescence, 24 h; also: nearly all actives have a fitted effect of over 60% in size
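Huh7 cells stably carrying Rab9 promoter–luciferase reporter, plated 1500 cells/well, compound added after 2 h and incubated 24 h at 37 °C; luciferase luminescence then read after 10 min with detection reagent.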
SMN2 splice enh: SMN2 splice variant enhancement. HEK293 SMN2-luciferase splicing reporter, luminescence, 30-36 h. Potency, µM (top dose mostly 46.1 µM), hits mostly activators. 210,000 compounds, 2.8% hits. AID 1458; also: nearly all actives have a fitted effect of over 55% in size
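HEK293 cells carry an SMN2 minigene-luciferase reporter in which exon 7 inclusion puts luciferase in frame. Cells were seeded at 2000 cells/well, attached for 10-12 hours, then exposed to compounds for 30-36 hours at 37C before ONE-Glo luminescence.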
Luc counter: blocks Kinase-Glo luciferase, a counter-screen artifact. AID 1379. Q27757. 200,000 compounds, 0.28% hits. Kinase-Glo luciferase, ATP luminescence, 8 min. Potency, µM (series often up to 38.3 µM), most hits filed as inhibitors; also: nearly all actives have a fitted effect of over 60% in size
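Compound is pinned into ATP-containing buffer (10 uM ATP, imidazole pH 7.2, 7 mM MgCl2). Kinase-Glo luciferase reagent is then added. Light output is recorded following an 8-min room-temperature incubation.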
A number is an active result; [ ] = another dose, or the depositor's remark. Calls follow the shape of the dose curve; as a rule, active = well fitted curve in the direction sought with a large enough effect; inconclusive = small, poorly fitted or top-dose-only effect, or another doubt; inactive = no such curve, though single readings can be large; an effect the other way counts as inactive or inconclusive.

`CSCc1ccc(C(=O)Nc2ccc(C(N)=O)cc2)cc1` gave NPC1 prom act 2µM, FLuc counter 5.4µM, ELG1 genotoxic 15µM, Rab9 promoter act 2.8µM, SMN2 splice enh 11µM and Luc counter inactive.
For CCCn1nnc(NC(=O)c2cc3ccccc3o2)n1 the results were NPC1 prom act 2.5µM, FLuc counter 19µM, ELG1 genotoxic 5.8µM, Rab9 promoter act inconclusive, SMN2 splice enh 10µM and Luc counter inactive.
`CC(=O)Nc1cccc(C(=O)OCC(=O)N2CCC(c3ccccc3)=N2)c1` gave NPC1 prom act inconclusive, FLuc counter 15.1µM, ELG1 genotoxic inconclusive and Rab9 promoter act inconclusive.
Cc1cc(C(=O)COC(=O)[C@H](C)NC(=O)c2ccco2)c(C)n1Cc1ccco1 was read as NPC1 prom act inactive, FLuc counter 7.6µM, ELG1 genotoxic inactive, Rab9 promoter act inactive, SMN2 splice enh inactive and Luc counter inactive.
`COc1ccccc1OCCNC(=O)Nc1ccc(Br)cc1` gave NPC1 prom act inactive, FLuc counter inactive, ELG1 genotoxic inactive, Rab9 promoter act inactive, SMN2 splice enh inactive and Luc counter inactive.
Screening CC(=O)Nc1ccc(N=Nc2ccc(O)cc2)cc1 returned NPC1 prom act inconclusive, FLuc counter 10.7µM, ELG1 genotoxic inconclusive, Rab9 promoter act 3.55µM, SMN2 splice enh inactive[1.84 µM] and Luc counter inactive.
COc1ccc(-c2cc(C(=O)OCC(=O)NC(C)C)c3ccccc3n2)cc1 was read as NPC1 prom act inactive, FLuc counter 6.75µM, ELG1 genotoxic inactive, Rab9 promoter act inactive, SMN2 splice enh inactive and Luc counter inactive.
Screening CC(C)CC(OC(=O)c1ccc(Cl)nc1)C(=O)NC1CCCC1 (stereo not drawn) returned NPC1 prom act inactive, FLuc counter inactive, ELG1 genotoxic inactive and Rab9 promoter act inactive.
Screening Oc1ccc(/C=N/Nc2ccnc3cc(Cl)ccc23)cc1O returned NPC1 prom act inactive, FLuc counter 17µM, ELG1 genotoxic inconclusive and Rab9 promoter act inactive.
`O=C(NCc1ccccc1)c1cccc(COc2cccc(Cl)c2)c1` gave NPC1 prom act inconclusive, FLuc counter inactive, ELG1 genotoxic inactive, Rab9 promoter act inconclusive, SMN2 splice enh inactive and Luc counter inactive.
For Nc1c(C(=O)c2ccc(Cl)cc2)sc2nsc(SCCN3CCOCC3)c12 the results were NPC1 prom act inactive, FLuc counter inactive, ELG1 genotoxic inactive and Rab9 promoter act inactive.
Screening O=C(N/N=C\c1ccc2c(c1)OCO2)c1cncc(Br)c1 returned NPC1 prom act inactive, FLuc counter inconclusive, ELG1 genotoxic inactive and Rab9 promoter act inactive.
O=C1C(C=Nc2ccccc2)=C(O)c2ccccc21 was read as NPC1 prom act 3.2µM, FLuc counter 0.54µM, ELG1 genotoxic inconclusive, Rab9 promoter act 1.6µM, SMN2 splice enh 16µM and Luc counter 13µM.
`Cc1nn(-c2cccc([N+](=O)[O-])c2)c(N)c1-c1ccccc1` gave NPC1 prom act inconclusive, FLuc counter 15µM, ELG1 genotoxic inactive, Rab9 promoter act 2.5µM, SMN2 splice enh 13µM and Luc counter inactive.
Screening COC(=O)c1ccc(NC(=O)n2ncc3c(C)cccc32)cc1 returned FLuc counter inactive.
Screening COc1cc(NC(=O)COc2ccc(-n3ccnc3)cc2)cc(OC)c1 returned NPC1 prom act inactive, FLuc counter inactive, ELG1 genotoxic inactive, Rab9 promoter act inactive, SMN2 splice enh inactive and Luc counter inactive.
C[C@H]1COC(=O)[C@@H](Cc2ccc(F)cc2)C/C=C\C[C@@H](CC(=O)N[C@@H](CO)Cc2ccccc2)C(=O)N1 was read as ELG1 genotoxic inactive.
Screening O=C(Nc1cccc2nsnc12)c1ccc(F)cc1 returned NPC1 prom act inactive, FLuc counter inconclusive, ELG1 genotoxic inactive, Rab9 promoter act inactive, SMN2 splice enh inconclusive and Luc counter inactive.
N#Cc1c(-n2ncnc2-c2ccccc2C(F)(F)F)sc2c1CCCCC2 was read as FLuc counter 0.239µM and SMN2 splice enh inactive.
For Fc1ccc(Nc2ccc(-c3ccc(F)cc3)nn2)cc1 the results were NPC1 prom act inconclusive, FLuc counter 5.4µM, ELG1 genotoxic inactive, Rab9 promoter act 3.2µM and Luc counter inactive.
O=C(Nc1ccc(Br)cc1)c1cc(-c2ccc3c(c2)OCO3)on1 was read as NPC1 prom act inactive, FLuc counter inactive, ELG1 genotoxic inactive and Rab9 promoter act inactive.
